Compound activity as filed in PubChem BioAssay.
FBPA coupling cs: inhibits coupling enzyme system, counter-screen for aldolase hits. coupling enzyme system counterscreen, AmpLite Red fluorescence. activity change, negative = inhibition, % at 58.2 µM, hits read low. 290,000 compounds, 0.67% hits; in the data active = activity change below about -30%
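Final compound at 57.5 uM, incubated 10 min at RT with coupling enzyme reagent (glyceraldehyde-3-phosphate), then 20 min with substrate and AmpLite Red detection. Fluorescence read at 525/598 nm; tests interference with the coupling assay, not aldolase inhibition.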
G9a block: G9a (human) methyltransferase inhibition; 350,000 compounds, 8.8% hits; Potency, µM (top dose mostly 102 µM), inactives show at the top dose activity, negative = inhibition, hits mostly inhibitors; Q96KQ7; G9a H3K9 monomethylation, AlphaScreen, 2 h; AID 504332; note: potency is the fitted concentration of half-maximal effect; nearly all actives have a fitted effect of over 75% in size
Target sequence (Q96KQ7 913-1193 limits assumed): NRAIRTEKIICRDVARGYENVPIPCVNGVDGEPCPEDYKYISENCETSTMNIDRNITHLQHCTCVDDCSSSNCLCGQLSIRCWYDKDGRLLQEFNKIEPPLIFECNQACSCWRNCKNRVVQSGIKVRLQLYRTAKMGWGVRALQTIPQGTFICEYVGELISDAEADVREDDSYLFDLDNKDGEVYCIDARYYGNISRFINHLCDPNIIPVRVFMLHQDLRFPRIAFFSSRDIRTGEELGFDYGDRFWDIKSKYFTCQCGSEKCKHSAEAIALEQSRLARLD
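Readings reflect AlphaScreen signal from monomethyl-H3K9 antibody detection. HMT at 20 nM; substrate b-H3K9 500 nM; cofactor SAM 20 uM; 2 h RT reaction; compounds tested as titrations in qHTS with 15 min preincubation.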
Sfp PPTase inh: inhibitors of Bacillus subtilis Sfp phosphopantetheinyl transferase; Potency, µM, without a hit: largest response in the series, negative = inhibition, actives largely listed as inhibitors; Biochemical Sfp PPTase activity, qHTS; Q9F4F7; 310,000 compounds, 3.5% hits;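 note: the enzyme is Sfp with the accession as filed and its product quenches rhodamine fluorescence; potency is the fitted concentration of half-maximal effect; 0% = enzyme reaction without inhibitor and -100% = no enzyme wells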
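Step 1, compound plus 15 nM Sfp-PPTase, 15 min, room temperature. Step 2, add rhodamine-CoA (5 uM) and BHQ-2-YbbR (12.5 uM). Step 3, read 525/598 nm fluorescence at 0 and 30 min.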
Tau fibril ThT: blocks human tau fibril formation measured by thioflavin T | recombinant tau K18 P301L, heparin-induced fibrillization, ThT fluorescence | Potency, µM (titrated, usually from 57.4 µM), without a hit: at the highest dose activity, negative = inhibition, actives largely listed as inhibitors | 270,000 compounds, 2.1% hits | AID 1460; note: potency is the fitted concentration of half-maximal effect; nearly all actives have a fitted effect of over 55% in size
Target sequence (P10636 561-689 P618L limits assumed): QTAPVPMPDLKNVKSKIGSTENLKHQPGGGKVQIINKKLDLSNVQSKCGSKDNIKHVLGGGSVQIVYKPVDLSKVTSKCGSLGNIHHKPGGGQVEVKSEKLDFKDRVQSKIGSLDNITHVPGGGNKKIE
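Tau K18 P301L fragment (15 uM unlabeled plus 0.24 uM Alexa 594-labeled) in 100 mM sodium acetate pH 7 with compound, fibrillization induced by 20 uM heparin for 6 hr at 37 C. Thioflavin T (30 uM) added, fluorescence read after 1 hr (ex 450, em 510 nm).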
Tau fluor cs: counter-screen for tau fibril formation inhibitors. tau K18 P301L Alexa594 fluorescence, heparin fibrillization. Potency, µM (series often up to 57.7 µM), for the others: top-dose activity change, negative = decrease. 280,000 compounds, 0.93% hits. AID 1463; note: potency is the fitted concentration of half-maximal effect; nearly all actives have a fitted effect of over 55% in size
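Human tau K18 P301L (15 uM unlabeled, 0.24 uM Alexa 594-labeled) in 100 mM sodium acetate pH 7 with 20 uM heparin, 6 hr at 37 C. ThT 30 uM added, 1 hr ambient; Alexa 594 FP and total fluorescence read at 555/632 nm.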
Tau fibril FP: tau fibrillization inhibition (FP) | Potency, µM (highest dose often 57.7 µM), for inactives: top-dose activity, negative = inhibition, usual class: inhibitors | P10636 | K18 P301L tau heparin fibrillization, Alexa594 FP, 6 h | 280,000 compounds, 0.39% hits; note: potency is the fitted concentration of half-maximal effect; nearly all actives have a fitted effect of over 55% in size
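Human tau K18 […] P301L fragment, 15 uM unlabeled plus 0.24 uM Alexa 594-labeled tau (final), with compound and 20 uM heparin in 100 mM sodium acetate pH 7; 6 hr at 37 C, then Alexa 594 FP read.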
Starred values were filed as active, the others as inactive; ? = inconclusive; nt = not tested or not shown; ! = not active in a repeat; [ ] = remark or other dose. An excerpt weighted towards active compounds, which were near 11% of everything screened. Unless noted, calls come from the whole dose curve; as a rule, active = well fitted curve in the direction sought with a large enough effect; inconclusive = small, poorly fitted or top-dose-only effect, or another doubt; inactive = no such curve, though single readings can be large; an effect the other way counts as inactive or inconclusive. Unless noted, % is set by controls: 0 for no effect and ±100 for the full control effect.

SMILES	FBPA coupling cs	G9a block	Sfp PPTase inh	Tau fibril ThT	Tau fluor cs	Tau fibril FP
Cc1ccc(OCc2nnc(SCC(=O)c3ccccc3)n2Cc2ccco2)cc1	-1.2	?	-28.7%	?	-10.3%	7.7%
O=C(NC1CCCCC1)N(CCN1CCCC1)Cc1cc2cc3c(cc2[nH]c1=O)OCCO3	1.2	39.8µM*	-2.5%	?	-2.6%	-5.7%
O=[N+]([O-])c1ccc(Cl)c(NC(=S)N2CCCC2)c1	-5.2	-45.2%	-0.6%	nt	nt	nt
O=C(Nc1ccc2c(c1)N(Cc1ccccc1)C(=O)c1ccccc1S2)NC1CC1	2.2	-40.2%[59 µM]	-6.5%	5.6%	?	22.4µM*
CC(=O)N1CCN(CC(=O)Nc2cc([N+](=O)[O-])ccc2Cl)CC1	-0.5	39.8µM*	-1.4%	-0.6%	-4.5%	0.5%
COC(=O)C1=C(C)NC(C)=C(C(=O)OCC2CCCO2)C1c1cccc(Br)c1 (centres undefined)	nt	103.9%	3.0%	nt	nt	nt
COc1ccc(C)c2sc(N(Cc3cccnc3)C(=O)COc3ccccc3)nc12	nt	1.4%[59 µM]	nt	-11.5%	-20.3%	-7.7%
C=CCn1c(=O)/c(=C2/Sc3cc(OC)ccc3N2C)s/c1=C1\C(=O)N(CC)C(=S)N1C	0.0	?	-6.4%	10µM*	-19.8%	19.5%
O=C(O)CC(NCc1ccco1)C(=O)Nc1cccc(O)c1 (centres undefined)	1.2	50.1µM*	?	nt	15.3%	-4.2%
COc1ccc(C(CCNCc2ccc(OC(C)C)cc2)C(C)C)cc1 (centres undefined)	-1.3	5.4%	3.4%	-14.0%	-17.3%	12.1%
CCCn1c(=O)c2ccccc2n2c(=S)[nH]nc12	0.0	3.55µM*	79.4µM*	nt	nt	nt
CSc1ccc2c(c1)C(N1CCN(C)CC1)Cc1ccccc1S2 (centres undefined)	3.8	17.8µM*!	-20.5%	?	-11.7%	5.3%
COc1cc(/C=C2\C(=O)N(CCC#N)N=C2C)ccc1OCC(=O)Nc1ccccc1	0.6	22.0%[59 µM]	7.2%	-4.7%	15.2%	7.4%
COc1ccc(OC)c(NC(=O)Nc2nnc(N3CCC(C)CC3)s2)c1	-0.3	50.1µM*	-21.7%	?	?	8.7%
COc1ccc(C(C)(C)C)cc1NC(=O)c1cc(S(=O)(=O)N(C)C)ccc1N1CCCC1	-0.5	?	-5.6%	-0.7%	-12.5%	11.0%
COc1cc(C(=O)NCCSc2ccccc2)cc(OC)c1OC	1.7	nt	6.0%	nt	nt	nt
O=C(NC1CCCCC1)N(CCO)Cc1cc2cc3c(cc2[nH]c1=O)OCCO3	-0.3	-22.5%[59 µM]	11.0%	-13.2%	-10.1%	0.1%
CCOC(=O)C1(C)C=C(Nc2ccc(O)cc2)C(=O)N1c1ccc(O)cc1 (centres undefined)	-49.2*	8.91µM*	50.1µM*	14.1µM*	?	28.2µM*
CN(C)S(=O)(=O)c1ccc(C(=O)Nc2nnc(SCc3ccccc3)s2)cc1	4.2	-29.1%[59 µM]	4.9%	9.3%	6.8%	1.6%
COc1ccc(N2CCN(c3ccc(-c4nc(-c5ccccc5)no4)cc3[N+](=O)[O-])CC2)cc1	nt	-42.4%[59 µM]	nt	-4.7%	-3.1%	1.6%
CC1(c2ccc(Cl)cc2)NC(=O)N(CC(=O)Nc2ccc(N3CCCCC3)cc2)C1=O (centres undefined)	nt	50.1µM*	nt	nt	nt	nt
CCCCCOc1ccc(N2C(=O)CC(N(O)c3ccccc3)C2=O)cc1 (centres undefined)	-1.8	50.1µM*	-3.8%	?	-12.8%	-1.2%
Cc1ccsc1CN1CCc2nc(N3CCN(c4ccccc4F)CC3)ncc2C1	nt	-4.5%[12.7 µM]	nt	?	-9.5%	-1.5%
CCCc1[nH]nc2c1C(c1ccc(O)c(OC)c1)C(C#N)=C(N)O2 (centres undefined)	-0.9	50.1µM*	-6.4%	?	-5.9%	1.5%
NC(=O)c1ccsc1NC(=O)COC(=O)/C=C/c1ccccc1	nt	-24.6%	nt	nt	nt	nt
